Active and inactive are the calls of the source.
Assay: CREB reporter modulators under forskolin, primary screen, cell-based, PC12, CRE-LacZ reporter, forskolin-stimulated (AID 1146);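 note: PC12 cells with 6xCRE LacZ reporter stimulated by forskolin 10 µM; beta-galactosidase reporter signal reflecting CREB driven transcription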
Conditions: luminescence, 4.5 h, higher = more signal, called active from +8 up or from −8 down

z-score, inactive:
CC(C)C[C@@H]1NC(=O)CNC(=O)[C@@]23C(=O)N[C@@H](Cc4ccccc4)C2[C@H](C)[C@@]2(C)O[C@H]2C3/C=C/C/C=C\CNC1=O (stereo not given in full) 0.297
COCCOC(=O)N1C(=O)[C@@]2(c3cc(C#CC4(O)CCCCCC4)ccc31)[C@H](c1ccc(OCCO)cc1)N1[C@H](c3ccccc3)[C@H](c3ccccc3)OC(=O)[C@H]1[C@@H]2C(=O)Nc1nc2ccccc2s1 0.138
COCCOC(=O)N1C(=O)[C@@]2(c3cc(C#CCC(C(=O)OC)C(=O)OC)ccc31)[C@H](C(=O)NC[C@H](O)c1ccccc1)[C@H]1C(=O)O[C@H](c3ccccc3)[C@H](c3ccccc3)N1[C@@H]2c1ccc(O)cc1 -0.221
C=C(C(=O)CC[C@H](OC(=O)c1ccccc1-c1ccccc1C(=O)O)c1ccccc1OCCO)C(C)C 1.19
C=C(C)[C@@H]1CC=C(C(O)C2C=CC3C(=O)N(c4ccccc4)C(=O)C3N2Nc2ccc(C#N)cc2)CC1 (stereo not given in full) -0.345

Reference: PubChem BioAssay
